From PubChem BioAssay (EPA / NIEHS)
Results filed as inconclusive are left out. The source made the active and inactive calls. How the source made its calls, unless noted: active means hit-call score of the fitted dose curve at least 0.9, where 1 is the maximum; inactive means score below 0.9.

Columns and labels:
[1] = molecular target: human RAR-related Orphan Receptor beta (RORb), RORB (gene 6096) (UniProt Q92753); experiment: ATG_RORb_TRANS: Attagene TRANS-FACTORIAL HepG2 Assay for human RAR-related Orphan Receptor beta (RORb) (AID 2283010; active means hit-call score of the fitted dose curve at least 0.9, where 1 is the maximum)
Outline: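 Multiplexed transcription-factor reporter assay: HepG2 cells transiently carrying NR-Gal4/GAL4-UAS constructs, 24 h treatment, mRNA quantified by RT-PCR plus capillary electrophoresis fluorescence; activity scored as induction over DMSO.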

[2] = molecular target: Retinoic acid receptor RXR-alpha (Homo sapiens) (UniProt P19793); experiment: ATG_RXRa_TRANS: Attagene TRANS-FACTORIAL HepG2 Assay for human Retinoid X Receptor alpha (RXRa) (AID 2283012; active means hit-call score of the fitted dose curve at least 0.9, where 1 is the maximum)
Outline: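 Chimeric NR-GAL4 trans-activation in HepG2, 24 h treatment; reporter transcripts quantified by fluorescence on capillary electrophoresis, analysed for upward change from DMSO.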

[3] = molecular target: human Retinoid X Receptor beta (RXRb), RXRB (gene 6257) (UniProt P28702); experiment: ATG_RXRb_TRANS: Attagene TRANS-FACTORIAL HepG2 Assay for human Retinoid X Receptor beta (RXRb) (AID 2283013; active means hit-call score of the fitted dose curve at least 0.9, where 1 is the maximum)
Outline: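 After a 24 h incubation with test chemical, transfected HepG2 cells carrying NR-Gal4 fusions and GAL4-UAS reporter transcription units yield RNA whose reporter cDNA is FAM-labelled, HpaI-cut and sized by capillary electrophoresis; increases over DMSO are scored.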

[4] = molecular target: human Thyroid Receptor alpha (THRa1), THRA (gene 7067) (UniProt P10827); experiment: ATG_THRa1_TRANS: Attagene TRANS-FACTORIAL HepG2 Assay for human Thyroid Receptor alpha (THRa1) (AID 2283014; active means hit-call score of the fitted dose curve at least 0.9, where 1 is the maximum)
Outline: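 HepG2 cells transiently transfected with chimeric NR-Gal4 and GAL4-UAS reporter units, dosed 24 h. Reporter mRNA quantified by RT-PCR, fluorescent labeling, HpaI digestion and capillary electrophoresis; gain-of-signal fit versus DMSO.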

[5] = read-out: E-selectin (Homo sapiens) (UniProt P16581); experiment: BSK_3C_Eselectin: BioMAP Diversity Plus: 3C Assay for Eselectin Biomarker Activity (AID 2283015); conditions: primary human endothelial cells (HUVEC); actives raise or lower the signal
Outline: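 Primary human umbilical vein endothelial cells (3C system), read 24 h after compound addition; E-selectin measured by ELISA. Bidirectional curve fitting against DMSO baseline; cytotoxicity by parallel SRB total-protein staining.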

[6] = read-out: Interleukin-1 alpha (IL1a), IL1A (gene 3552); experiment: BSK_BE3C_IL1a: BioMAP Diversity Plus: BE3C Assay for Interleukin-1 alpha (IL1a) Biomarker Activity (AID 2283016); conditions: primary human bronchial epithelial cells; actives raise or lower the signal
Outline: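 Measured in human lung primary bronchial epithelial cells: IL-1a by ELISA at 24 h after dosing, with bidirectional fitting against DMSO.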

[7] = read-out: Monocyte Chemoattractant Protein-1 (MCP1), CCL2 (gene 6347); experiment: BSK_3C_MCP1: BioMAP Diversity Plus: 3C Assay for Monocyte Chemoattractant Protein-1 (MCP1) Biomarker Activity (AID 2283017); conditions: primary human endothelial cells (HUVEC); actives raise or lower the signal
Outline: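 Human umbilical vein endothelial cells (3C system) exposed to chemicals for 24 h; MCP-1 quantified by ELISA against the DMSO baseline with bidirectional fitting, and parallel SRB staining used to assess cytotoxicity.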

[8] = read-out: Monocyte Chemoattractant Protein-1 (MCP1), CCL2 (gene 6347); experiment: BSK_4H_MCP1: BioMAP Diversity Plus: 4H Assay for Monocyte Chemoattractant Protein-1 (MCP1) Biomarker Activity (AID 2283018); conditions: primary human endothelial cells (HUVEC); actives raise or lower the signal
Outline: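 Primary human umbilical vein endothelium is exposed to chemical for 24 h before MCP-1 is assayed by ELISA. Concentration-response fitted bidirectionally relative to DMSO.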

[9] = read-out: Human Leukocyte Antigen - DR isotype (HLADR), HLA-DRA (gene 3122); experiment: BSK_3C_HLADR: BioMAP Diversity Plus: 3C Assay for Human Leukocyte Antigen - DR isotype (HLADR) Biomarker Activity (AID 2283019); conditions: primary human endothelial cells (HUVEC); actives raise or lower the signal
Outline: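 HUVEC monoculture, HLA-DR measured by ELISA 24 h after chemical dosing. Fitted bidirectionally against DMSO baseline; parallel SRB staining assessed cytotoxicity, with 3C proliferation read by SRB at 48 h.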

[10] = molecular target: human RAR-related Orphan Receptor gamma (RORg), RORC (gene 6097) (UniProt P51449); experiment: ATG_RORg_TRANS: Attagene TRANS-FACTORIAL HepG2 Assay for human RAR-related Orphan Receptor gamma (RORg) (AID 2283011; active means hit-call score of the fitted dose curve at least 0.9, where 1 is the maximum)
Outline: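 HepG2 cells transiently transfected with GAL4-UAS reporter units and chimeric RORg-Gal4 construct; after 24 h chemical exposure, reporter mRNA measured by RT-PCR with fluorescent capillary electrophoresis, gain of signal fitted against DMSO.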

Measured: AC50

Chain of Retinoic acid receptor RXR-alpha (Homo sapiens) (P19793 whole entry, looked up, the tested form may be a part): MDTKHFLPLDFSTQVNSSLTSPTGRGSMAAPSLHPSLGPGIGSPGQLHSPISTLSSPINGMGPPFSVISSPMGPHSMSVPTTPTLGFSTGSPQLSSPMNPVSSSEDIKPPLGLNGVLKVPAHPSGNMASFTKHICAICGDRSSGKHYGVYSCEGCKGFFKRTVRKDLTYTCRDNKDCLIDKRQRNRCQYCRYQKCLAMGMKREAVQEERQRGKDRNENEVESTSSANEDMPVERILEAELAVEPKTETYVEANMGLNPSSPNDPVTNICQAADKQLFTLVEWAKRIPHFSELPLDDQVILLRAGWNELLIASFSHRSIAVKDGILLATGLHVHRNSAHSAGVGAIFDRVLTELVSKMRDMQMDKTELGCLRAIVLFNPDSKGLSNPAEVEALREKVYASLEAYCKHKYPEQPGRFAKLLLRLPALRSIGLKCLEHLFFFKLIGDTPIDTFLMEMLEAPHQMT
Chain of human RAR-related Orphan Receptor gamma (RORg), RORC (gene 6097) (P51449 whole entry, looked up, the tested form may be a part): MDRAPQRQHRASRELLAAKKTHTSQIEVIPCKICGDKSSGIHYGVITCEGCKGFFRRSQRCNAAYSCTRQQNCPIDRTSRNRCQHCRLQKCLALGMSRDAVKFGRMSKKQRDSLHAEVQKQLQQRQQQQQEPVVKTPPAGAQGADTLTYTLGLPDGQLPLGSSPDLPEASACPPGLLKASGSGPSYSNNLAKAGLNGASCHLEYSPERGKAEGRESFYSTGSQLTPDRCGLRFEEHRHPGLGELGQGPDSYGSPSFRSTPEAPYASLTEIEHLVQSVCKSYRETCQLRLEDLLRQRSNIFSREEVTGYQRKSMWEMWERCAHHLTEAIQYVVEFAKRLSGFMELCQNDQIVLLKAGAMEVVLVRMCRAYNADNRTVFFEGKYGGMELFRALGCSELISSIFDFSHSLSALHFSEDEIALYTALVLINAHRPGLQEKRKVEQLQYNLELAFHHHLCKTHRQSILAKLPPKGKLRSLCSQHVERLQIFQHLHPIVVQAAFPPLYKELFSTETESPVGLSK
Chain of human Retinoid X Receptor beta (RXRb), RXRB (gene 6257) (P28702 whole entry, looked up, the tested form may be a part): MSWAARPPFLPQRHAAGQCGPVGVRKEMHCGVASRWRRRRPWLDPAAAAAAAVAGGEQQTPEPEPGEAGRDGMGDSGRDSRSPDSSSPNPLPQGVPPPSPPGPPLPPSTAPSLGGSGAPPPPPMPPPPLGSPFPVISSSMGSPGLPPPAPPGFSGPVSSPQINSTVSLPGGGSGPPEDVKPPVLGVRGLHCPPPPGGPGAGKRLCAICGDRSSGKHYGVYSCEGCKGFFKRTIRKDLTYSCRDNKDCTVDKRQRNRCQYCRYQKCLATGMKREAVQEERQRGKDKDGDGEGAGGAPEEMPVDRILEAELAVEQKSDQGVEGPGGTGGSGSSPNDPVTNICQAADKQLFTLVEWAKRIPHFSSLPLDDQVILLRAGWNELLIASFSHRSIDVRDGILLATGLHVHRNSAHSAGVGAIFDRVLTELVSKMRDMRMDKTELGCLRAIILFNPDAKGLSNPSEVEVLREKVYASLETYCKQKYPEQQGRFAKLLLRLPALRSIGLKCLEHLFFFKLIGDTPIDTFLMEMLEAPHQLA
Chain of human RAR-related Orphan Receptor beta (RORb), RORB (gene 6096) (Q92753 whole entry, looked up, the tested form may be a part): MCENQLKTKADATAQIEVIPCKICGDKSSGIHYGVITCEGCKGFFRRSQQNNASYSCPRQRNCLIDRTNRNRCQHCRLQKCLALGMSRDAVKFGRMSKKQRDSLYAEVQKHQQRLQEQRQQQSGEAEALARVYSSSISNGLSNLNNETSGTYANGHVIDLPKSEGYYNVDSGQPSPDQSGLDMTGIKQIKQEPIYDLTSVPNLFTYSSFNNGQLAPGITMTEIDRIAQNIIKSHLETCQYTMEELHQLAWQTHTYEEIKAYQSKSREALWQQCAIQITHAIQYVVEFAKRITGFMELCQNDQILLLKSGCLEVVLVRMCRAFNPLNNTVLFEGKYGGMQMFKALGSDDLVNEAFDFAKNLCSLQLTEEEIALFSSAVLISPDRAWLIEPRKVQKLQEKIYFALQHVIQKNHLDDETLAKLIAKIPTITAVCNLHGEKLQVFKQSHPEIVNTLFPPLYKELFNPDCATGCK
Chain of human Thyroid Receptor alpha (THRa1), THRA (gene 7067) (P10827 whole entry, looked up, the tested form may be a part): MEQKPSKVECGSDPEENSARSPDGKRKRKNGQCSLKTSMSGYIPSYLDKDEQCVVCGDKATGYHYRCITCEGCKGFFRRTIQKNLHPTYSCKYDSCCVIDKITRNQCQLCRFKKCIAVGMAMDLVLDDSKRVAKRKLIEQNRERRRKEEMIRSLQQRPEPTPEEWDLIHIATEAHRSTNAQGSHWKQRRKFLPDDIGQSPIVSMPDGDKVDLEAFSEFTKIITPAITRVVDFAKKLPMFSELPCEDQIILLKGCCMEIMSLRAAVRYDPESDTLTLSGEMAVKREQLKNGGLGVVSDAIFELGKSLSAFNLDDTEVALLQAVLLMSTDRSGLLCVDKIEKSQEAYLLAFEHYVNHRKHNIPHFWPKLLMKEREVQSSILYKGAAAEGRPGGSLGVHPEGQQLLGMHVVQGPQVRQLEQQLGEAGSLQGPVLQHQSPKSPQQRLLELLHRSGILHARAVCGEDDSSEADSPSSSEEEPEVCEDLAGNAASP
Chain of E-selectin (Homo sapiens) (P16581 whole entry, looked up): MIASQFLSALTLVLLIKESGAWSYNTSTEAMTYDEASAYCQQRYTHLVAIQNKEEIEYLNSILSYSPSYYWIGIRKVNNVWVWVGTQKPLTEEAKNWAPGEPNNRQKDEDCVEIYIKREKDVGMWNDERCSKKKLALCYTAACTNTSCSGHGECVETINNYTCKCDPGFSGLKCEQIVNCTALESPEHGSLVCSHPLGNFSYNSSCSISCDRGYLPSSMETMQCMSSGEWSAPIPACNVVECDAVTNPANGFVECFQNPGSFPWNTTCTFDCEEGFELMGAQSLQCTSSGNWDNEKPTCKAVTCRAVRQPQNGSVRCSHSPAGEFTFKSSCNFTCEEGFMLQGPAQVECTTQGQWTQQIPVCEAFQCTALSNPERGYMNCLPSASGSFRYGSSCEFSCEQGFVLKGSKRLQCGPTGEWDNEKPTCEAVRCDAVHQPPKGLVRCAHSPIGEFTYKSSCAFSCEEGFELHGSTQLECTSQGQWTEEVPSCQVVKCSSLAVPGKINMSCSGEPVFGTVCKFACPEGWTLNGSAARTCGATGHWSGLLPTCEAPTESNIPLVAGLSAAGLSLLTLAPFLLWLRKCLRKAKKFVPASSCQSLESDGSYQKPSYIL

CCc1ccc(O)c(C(C)(C)C)c1
inactive: [1] | [4] | [6]
active: [2] 39.9 µM | [3] 8.8 µM | [5] 33.3 µM | [7] 30.9 µM | [8] 25 µM | [9] 30.9 µM

CCN(CC)C(=S)SSC(=S)N(CC)CC
active: [5] 34.8 µM | [6] 16.3 µM | [7] 30.6 µM | [8] 24.6 µM | [9] 12.4 µM
inactive: [1] | [10] | [2] | [3]

O=C(O)[C@H](O)[C@@H](O)C(=O)O
inactive: all assays above

OCCC(F)(F)C(F)(F)C(F)(F)C(F)(F)F
not listed: [3]
inactive: all other assays above

Cc1nccn1-c1ccc(Sc2cccc(C3(C(N)=O)CCOCC3)c2)cc1
active: [6] 10.8 µM | [8] 4.95 µM | [9] 7.74 µM
not listed: [3]
inactive: all other assays above

CCOc1ccc2[nH]cc(C(=O)NCc3ccccc3)c(=O)c2n1
not listed: [1] | [10]
inactive: all other assays above

OCC(CO)(CO)CO
not listed: [1]
inactive: all other assays above

CC1(C)C(=O)N(Cl)C(=O)N1Cl
inactive: [10] | [5] | [6] | [7] | [8] | [9]

CCCCCCCCCC
not listed: [1] | [4]
inactive: all other assays above

CCCc1ccccc1
not listed: [1] | [10]
inactive: all other assays above

O=c1[nH]cnc2c1ncn2[C@H]1CC[C@@H](CO)O1
not listed: [1] | [3]
inactive: all other assays above

c1ccc2ncccc2c1
not listed: [1] | [3] | [4]
inactive: all other assays above

CCCC(CCC)C(=O)O
not listed: [4] | [10]
inactive: all other assays above

CCCCCCCCN(C)C
not listed: [1] | [4]
inactive: all other assays above

NC(=O)NN=Cc1ccc([N+](=O)[O-])o1
inactive: [10] | [5] | [6] | [7] | [8] | [9]

COCc1nnc(-c2ccc[n+]([O-])c2)n1-c1c(Cl)c(Cl)cc2[nH]c(=O)c(=O)[nH]c12
not listed: [1] | [3] | [4]
inactive: all other assays above

c1ccc(C(O[C@@H]2CCCN(CCc3ccc4c(c3)OCO4)C2)c2ccccc2)cc1
active: [8] 23.6 µM | [9] 30.8 µM
not listed: [1] | [2]
inactive: all other assays above

CCCCCCCC/C=C\CCCCCCCC(=O)OC[C@@H](O)[C@H]1OC[C@H](O)[C@H]1O
not listed: [1]
inactive: all other assays above

S=P(N1CC1)(N1CC1)N1CC1
not listed: [1]
inactive: all other assays above

CCCCCCCCCCCCCCCCOS(=O)(=O)O
active: [3] 14.6 µM | [6] 14.7 µM
not listed: [1] | [10]
inactive: all other assays above

OC[C@H]1O[C@@](CO)(O[C@H]2O[C@H](CO)[C@@H](O)[C@H](O)[C@H]2O)[C@@H](O)[C@@H]1O
not listed: [4] | [10]
inactive: all other assays above

FC(F)=C(F)C(F)(F)C(F)(F)C(F)(F)C(F)(F)C(F)(F)C(F)(F)F
not listed: [1]
inactive: all other assays above

Cc1ncc([C@@H](CCCCCCc2ccc3c(n2)NCCC3)CC(=O)O)cn1
not listed: [1]
inactive: all other assays above

CCc1cccc(CC)c1N
active: [3] 100 µM
not listed: [1] | [2]
inactive: all other assays above
